Measured values from the supplement of paper PMC10338343.
± gives the standard deviation. Whole data set: some 6,200 sequences, median “pre-steady-state target cleavage rate” near 0.29, cut for the highest 2% near 2. This excerpt belongs to a sample that is enriched for the highest values.

These sequences were tested on MIWI (PIWIL1) piRISC loaded with piRNA #1 (30 nt) (assay: pre-steady-state target cleavage rate (min^-1); MIWI and MILI are mouse PIWI proteins and EfPiwi is from a freshwater sponge; tags in brackets are library labels; higher = faster piRNA-guided slicing of the target). Conditions: guide: piRNA #1 5'p-UGAGGUAGUAGGUUGUAUAGUAUCCAGAGG; auxiliary factor: 500 nM mouse GTSF1.
Protocol: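 Cleave-'n-Seq: a library of target RNAs (target site embedded in constant flanks, ACAGCATTCCGCGTTAGTGATATCCG... 5' flank; DNA-blocked outside the site) at 0.1 nM was incubated with 1 nM active mouse MILI or MIWI piRISC (synthetic 5'-monophosphorylated piRNA guide) with or without 500 nM mouse GTSF1 at 33 °C for 1 min to 16 h. Uncleaved targets were sequenced and normalised to non-target controls, and the pooled three trials were fitted to a burst-and-steady-state model to give the pre-steady-state cleavage rate (min^-1; k3 is constrained to at most 1e-4). Sequence is the target site only; target names encode pairing extent (gX:gY) and contiguous / 1-mismatch / 2-mismatch / bulge geometry. Fits with R² ≤ 0 are excluded.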

| Sequence | pre-steady-state target cleavage rate |
| --- | --- |
| GGACUGGAUUCUAUACAACCUACUAGCUCA | 0.118 ± 0.022 |
| GCUGCUGGAUACUAUACAACCUACUACCUCA | 2.01 ± 0.14 |
| GGAGACCUAACUAUACAACGUACUACCACA | 0.165 ± 0.031 |
| GCUCUGAAUACUAUACAACCUACUACCUCA | 1.89 ± 0.12 |
| CCUCAGGAAACUAUACAACCUACUACCUCA | 2.04 ± 0.1 |
| GGAGACCUAUGUAUACAACCUACUCACCUCA | 0.144 ± 0.027 |
| GCUCUGGUUUCUAUACAACCUACUACCUCA | 2 ± 0.12 |
| GGAGUGGAUACUAAUACAACCUACUACCUCA | 1.4 ± 0.1 |
| GGACUGGAUACUAUACAACCUAUUACCUCA | 0.86 ± 0.075 |
| GGAGUGGAUACUAUACUACCUACUACCUGA | 0.329 ± 0.052 |
| CCUUUGGAUACUAUACAACCUACUACCUCA | 2.3 ± 0.12 |
| GGUCUGGAUACAAUACUACCUACUACCUCA | 1.09 ± 0.092 |
| GGUGUGGUUACUAUACAACCUACUACCUCA | 1.54 ± 0.097 |
| CCACUGGAAACUAUACAACCUACUACCUCA | 2.06 ± 0.11 |
| GGAGUGGAUACUAUACCAACCUACUACCUCA | 0.0192 ± 0.0054 |
| GGUCUGCAUACUAUACAACCUACUACCUCA | 1.71 ± 0.1 |
| GGACUGGCAUACUAUACAACCUACUACCUCA | 1.68 ± 0.12 |
| GGUCUGCAUACUUUACAACCUACUACCUCA | 1.48 ± 0.12 |
| GGAGAGGAUACUAUACACCCUACUACCUCA | 1.4 ± 0.068 |
| GGAGAGUGAUACUAUACAACCUACUACCUCA | 2.1 ± 0.15 |
| GCUCUGCAUACUAUACAACCUACUACCUCA | 1.96 ± 0.11 |
| CCUCUGCAUACUAUACAACCUACUACCUCA | 2.01 ± 0.12 |
| GGACUCGAUACUAUACAACCUACUACCUCA | 1.69 ± 0.12 |

| Sequence | pre-steady-state target cleavage rate |
| --- | --- |
| GCUCUGGAUACUAUACUACCUACAACCUCA | 0.938 ± 0.086 |
| GCUCAGGUUACUAUACAACCUACUACCUCA | 2.01 ± 0.12 |
| GCUCACCAUACUAUACAACCUACUACCUCA | 1.87 ± 0.13 |
| GCUCUGGAUACUAUACAACCUCUACCUCA | 0.00616 ± 0.003 |
| CCUCUGGUUUCUAUACAACCUACUACCUCA | 2.25 ± 0.15 |
| GCUCUCGAUACUAUACAACCUACUACCUCA | 1.86 ± 0.11 |
| GCUCUGGAUACUAUACAACCUACUACCUAA | 1.83 ± 0.12 |
| GGAGAGGUUACUAAACAACCUACUACCUCA | 1.21 ± 0.08 |
| GCUCGGGAUACUAUACAACCUACUACCUCA | 1.5 ± 0.071 |
| GCUCAGGAUACAAUACAACCUACUACCUCA | 1.9 ± 0.12 |
| GCUCUGGAUACUAUACAACCUACUACUCUCA | 2.07 ± 0.12 |
| GGAGACCAUUCUUUACAACCUACUACCUCA | 0.387 ± 0.059 |
| GCUCUGCAUACUUUACAACCUACUACCUCA | 1.68 ± 0.11 |
| GGAGACGAUUCAAUACAACCUACUACCUCA | 0.502 ± 0.063 |
| GGUCCGGAUACUAUACAACCUACUACCUCA | 1.76 ± 0.11 |
| GGAGAGGAAACAAUACAACCUACUACCUCA | 0.95 ± 0.079 |
| GCUGUGGAUACUAUACAACCUACUACCUGA | 0.776 ± 0.18 |
| CCUCUCGAUACUAUACAACCUACUACCUCA | 2.01 ± 0.12 |
| GGAGACGAUACAAUACAACCUACUACCUCA | 1.29 ± 0.097 |
| CCUCUCGAUACUAAACAACCUACUACCUCA | 2.13 ± 0.14 |
| GGAGUGGAUUCUAAACAACCUACUACCUCA | 0.994 ± 0.069 |
| GCUCUGGAUACUAUACAACCUACAACCUGA | 0.744 ± 0.14 |
| GGAGUGGAUAGUAUUCAACCUACUACCUCA | 0.584 ± 0.064 |
